Our source for the growth values is PubChem BioAssay (NCI).

Holding throughout (assay): NCI-60 one-dose screen, 48 h (100 = growth as untreated, 0 = no growth, -100 = all killed)
Settings in all cases: 10 µM unless noted

Test [1] deals with NCI-H23 lung.
The subject of test [2] is NCI-H226 lung.
For test [3], the system named is NCI-H322M lung.
The test system of test [4] is HOP-62 NSCLC.
Test [5] concerns NCI-H460 lung.
In test [6] the test system is HOP-92 NSCLC.
Test [7] has as its system NCI-H522 lung.
Test [8] relates to A549/ATCC NSCLC.
The test system of test [9] is 786-0 renal.
The subject of test [10] is COLO 205 colon.

Molecules are shown by their SMILES. Compounds without any hit were thinned out: in the full panel of roughly 83,000, 20% have a hit.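 Activity criterion: percent growth below 10, measured after cells in 96-well plates were exposed to a single compound concentration for 48 hours.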 Unmarked numbers belong to inactive results. The source made the active and inactive calls.

`N=C(N)c1ccc(-c2ccc(-c3cc(Cl)cc(Cl)c3)o2)o1`: the growth in [1] is -75.4% (active); in test [2] it was 43.9%; in [3] it was -77.4% (active); in test [4] it was -72.2% (active); in test [5], -78.3% (active); in [6] it was 50.5%. Moreover, the growth in [7] is -70.4% (active); in [8], -71% (active); in test [9], -61.9% (active).
In the case of `C/C(=N/O)c1ccc(F)cc1`, the growth is 84% in test [1]; 91.5% in [2]; 111% in [3]; 92.8% in test [4]; 36.6% in test [5]; 109% in test [6]. Further, the growth was 55.4% in test [7], 103% in test [8] and 107% in test [9].
On to `O=C(/C=C/c1ccccc1)c1cccc(OCCCOc2cccc(C(=O)/C=C/c3ccccc3)c2)c1`, for which the growth was 95.5% in test [1]; 108% in [2]; 105% in test [3]; 116% in test [4]; 101% in [5]; 101% in test [6]. For the same compound, the results for the growth in test [7], in test [8] and in test [9] were 90.3%, 87.2% and 92.9%, respectively.
`CC1(C)CC[C@]2(C(=O)O)CC[C@]3(C)C(=CC[C@@H]4[C@@]5(C)C/C(=C/O)C(=O)C(C)(C)[C@@H]5CC[C@]43C)[C@@H]2C1`: the growth in test [1] is 22.2%; in test [2], 96.2%; in [3], 62.2%; in [4] it was 73.1%; in test [5], 83.6%; in test [6], 89%. Moreover, the growth is 25.2% in [7], 89.4% in test [8] and 84.3% in test [9].
For the compound `COc1ccc(Cc2cc(-c3ccccc3)nn(Cc3ccccc3)c2=O)cc1OC`, the growth was 39.4% in [1]; 52% in test [2]; 82.4% in [3]; 69.1% in test [4]; 33.9% in test [5]; 28% in [6]. Also, the growth was 37% in test [7], 20% in test [8] and 35.8% in test [9].
For `CCOC(=O)C(=Cc1cccc(Br)c1)C(=O)OCC`, the growth was 17.7% in test [1]; 45.2% in test [2]; 65.5% in [3]; 85.1% in test [4]; 68.2% in [5]; 12.9% in [6]. Also, the growth in test [7] is 23.9%; in [8], 41.8%; in [9], 47.4%.
As to `O=C(OCc1ccc2c(Cl)cc(Cl)c(O)c2n1)n1cncn1`, the growth in [1] is 44.5%; in test [2], 59.1%; in [3], 50.4%; in test [4] it was 27.5%; in test [5], 19.9%; in test [6], 49.4%. The growth in test [7] is 51.4%; in [8] it was 22.1%; in test [9], 45.7%.
For `Cc1noc(C)c1C(=O)OCc1coc2ccccc2c1=O`, the growth in test [1] was 71.3%; in test [2], 84.9%; in test [3], 96.2%; in test [4] it was 87.5%; in [5] it was 83.8%; in test [6] it was 27.4%. Further, the growth in test [7] is -15.4% (active); in [8] it was 89.5%; in test [9] it was 55.4%.
As for `O=C(NCCCN1CCOCC1)c1cccc(N2C(=O)/C(=C/c3ccc(F)cc3)SC2=S)c1`, the growth in test [1] was 92.5%; in [2], 90.4%; in [3], 104%; in test [4], 100%; in test [5], 107%; in test [6] it was 46.7%. In addition, the growth is 90.3% in test [7], 103% in [8] and 97.2% in test [9].
Consider `CNC(=O)c1cc(Oc2ccc3nc(NC(C)=O)sc3c2)ccn1`, for which the growth in [1] is 103%; in test [2], 101%; in [3], 104%; in [4] it was 109%; in [5] it was 104%; in test [6], 99.9%. Further, the growth in test [7] is 104%; in [8] it was 102%; in test [9], 94.6%; in test [10], 105%.
`COc1cccc([C@H]2c3[nH]c4ccccc4c3C[C@H]3C(=O)N(CCCCCCC(=O)NO)CC(=O)N23)c1`: the growth in test [1] is 66.8%; in test [2], 88.7%; in test [3] it was 80.2%; in test [4], 68.6%; in test [5], 72.9%; in test [6], -1.94% (active). Further, the growth in test [7] is 25.6%; in [8], 94.9%; in test [9] it was 87.8%.
Regarding `c1ccc(CNc2c3ccccc3nc3ccccc23)cc1`, the growth in [1] was 41.2%; in test [2], 51.7%; in [3], 46.3%; in [4] it was 46%; in test [5], 10.3%; in test [6] it was 25.9%. Besides, the growth is 56.8% in [7], 28.5% in test [8], 34.3% in test [9] and 7.29% (active) in [10].
Regarding `CN1C(=O)/C(=C/c2cn(-c3ccccc3)nc2-c2ccccc2)SC1=S`, the growth in test [1] was 95.4%; in test [2] it was 98.3%; in test [3] it was 107%; in test [4] it was 97.9%; in test [5], 101%; in [6] it was 51.4%. The growth was 90.2% in [7], 102% in [8], 107% in test [9] and 124% in [10].
Take `O=C1c2cc(Cl)ccc2S(=O)(=O)c2c(NCCCNCCO)nc3ccccc3c21`: the growth in test [1] was 25.7%; in test [2], 27.4%; in test [3], 73.8%; in test [4] it was 42.3%; in test [5], 22.5%; in test [6] it was -66% (active). The growth was -77.1% (active) in test [7], 43.3% in test [8], 2.5% (active) in [9] and -81.2% (active) in test [10].
